Compounds with a hit are over-represented: about 3.2% of the library has one in this group of screens.
HBB splicing – alters splicing of the hemoglobin beta chain; HBB splicing reporter cell assay, activation; EGFP reporter with mutant IVS2-654 intron; response scale: normalised to 500 nM splice-correcting PNA; Potency, µM (doses to about 46.1 µM), without a hit: top-dose activation, usual class: activators; actives 0.06% (n = 65,000); note: potency is the fitted concentration of half-maximal effect; 0% is about no effect
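HeLa cells stably expressing EGFP interrupted by mutant beta-globin intron 2 (IVS2-654), 500/well in 2% FCS. Treated with compound for 2 days at 37C. Splicing correction scored as total well GFP intensity (488 nm excitation, 500-520 nm emission); 500 nM antisense PNA served as control.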
Tau filament bind – tau filament binding; P10636; recombinant tau filaments, thioflavin S fluorescence, 15 h; filaments grown with octadecylsulfate alongside compound; Potency, µM (highest dose often 57.1 µM), inactives show at the top dose activity change, negative = inhibition; actives 2% (n = 71,000);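 note: potency is the fitted concentration of half-maximal effect; % is set by controls: 0 for no effect and ±100 for the full control effect; actives lower thioflavin S fluorescence by blocking filaments or displacing dye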
Target sequence (P10636 whole entry, looked up): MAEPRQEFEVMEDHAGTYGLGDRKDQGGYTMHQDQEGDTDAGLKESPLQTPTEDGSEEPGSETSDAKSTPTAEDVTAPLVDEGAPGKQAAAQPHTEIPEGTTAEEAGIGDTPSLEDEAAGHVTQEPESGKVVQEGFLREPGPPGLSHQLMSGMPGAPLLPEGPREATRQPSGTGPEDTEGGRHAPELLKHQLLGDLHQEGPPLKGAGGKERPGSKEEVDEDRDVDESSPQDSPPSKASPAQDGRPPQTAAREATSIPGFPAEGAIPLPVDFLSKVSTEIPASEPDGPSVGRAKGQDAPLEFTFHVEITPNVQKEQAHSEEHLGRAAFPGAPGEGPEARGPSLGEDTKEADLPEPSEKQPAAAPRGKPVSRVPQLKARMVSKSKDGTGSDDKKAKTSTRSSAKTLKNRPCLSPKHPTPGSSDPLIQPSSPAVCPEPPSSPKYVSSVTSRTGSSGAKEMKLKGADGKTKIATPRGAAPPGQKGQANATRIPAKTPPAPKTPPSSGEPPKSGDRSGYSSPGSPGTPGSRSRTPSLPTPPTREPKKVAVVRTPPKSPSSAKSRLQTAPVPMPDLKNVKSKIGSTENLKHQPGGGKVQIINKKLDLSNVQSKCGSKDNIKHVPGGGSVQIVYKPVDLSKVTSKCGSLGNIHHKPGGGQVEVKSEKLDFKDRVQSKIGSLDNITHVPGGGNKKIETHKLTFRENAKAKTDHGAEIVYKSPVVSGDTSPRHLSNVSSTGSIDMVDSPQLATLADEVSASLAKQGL
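Recombinant tau protein (human, 1 uM final) plus 30 uM ODS in HEPES pH 7.4 with NaCl, DTT and thioflavine S. Compound present from the start; fluorescence at 510 nm after 15 h, 37 C.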
GFP derepression – epigenetic modulators derepressing GFP locus in mouse cells; Potency, µM (series often up to 46.1 µM), for the others: at the top dose GFP derepression (activation); mouse C127i GFP locus derepression, cytometry, 30 h; actives 0.09% (n = 68,000); note: % of control where 0% means no effect
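Locus derepression in mouse mammary C127i cells whose integrated CMV-GFP reporter is normally silent; GFP expression after 30 h compound treatment was quantified by counting fluorescent cells.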
UbGFP stabilizer – inhibits proteasome, raising ubiquitin-GFP reporter fluorescence | Ubiquitin-GFP reporter cells, proteasome inhibition, GFP fluorescence; response scale: untreated = 0%, 10 µM MG-132 = 100% | Potency, µM (series often up to 45.9 µM), inactives show top-dose activation (GFP accumulation), actives largely listed as activators | 67,000 tested, under 10 active | AID 526; active = well fitted activation curve with a large enough effect, not every such curve was filed as active; inconclusive = small, poorly fitted or top-dose-only effect, or another doubt; inactive = no such curve, though single readings can be large or run the other way; note: potency is the fitted concentration of half-maximal effect
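U2OS Ub(G76V)-GFP reporter; O/N plating, 0.5% FBS; cpd 46 uM–2.9 nM, 4 h, 37 °C; GFP+ cell count, 488/515 nm; norm. to basal vs 10 uM MG-132; CRC fit.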
Pol III holo inh – DNA polymerase III holoenzyme inhibition; reconstituted DNA polymerase III holoenzyme replication, biochemical; Potency, µM (top dose mostly 57.1 µM), for the others: top-dose activity change, negative = inhibition; AID 603; actives 0.25% (n = 71,000); note: potency is the fitted concentration of half-maximal effect; % is set by controls: 0 for no effect and ±100 for the full control effect
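Reconstituted *E. coli* holoenzyme (0.35 nM Pol III, 1 nM beta, 154 nM SSB, 2 nM primase) was preincubated with compound for 15 min at RT. Synthesis on 1.4 nM ssM13Gori ran 35 min, then was stopped with PicoGreen/EDTA and read as dsDNA fluorescence.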
ALOX15 inhib – inhibitors of human 15-lipoxygenase (ALOX15); purified 15hLO-1, xylenol orange hydroperoxide absorbance; Potency, µM (top dose mostly 57.1 µM), inactives show top-dose activity change, negative = inhibition, actives largely listed as inhibitors; actives 1.4% (n = 74,000); note: potency is the fitted concentration of half-maximal effect; % is set by controls: 0 for no effect and ±100 for the full control effect; nearly all actives have a fitted effect of over 55% in size
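Inhibition is scored from a chromogenic endpoint. After 15 min enzyme-compound contact, arachidonic acid (50 uM final) reacts 6 min with 40 nM 15hLO-1 at room temperature, then Fe-XO reagent is added for 30 min and absorbance ratio recorded.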
* hit, by the source's call; i = inactive; u = inconclusive; x = no result shown; [ ] = remark or other dose. Unless noted, calls come from the whole dose curve; as a rule, active = well fitted curve in the direction sought with a large enough effect; inconclusive = small, poorly fitted or top-dose-only effect, or another doubt; inactive = no such curve, though single readings can be large; an effect the other way counts as inactive or inconclusive.

SMILES	HBB splicing	Tau filament bind	GFP derepression	UbGFP stabilizer	Pol III holo inh	ALOX15 inhib
CCC(=Nc1ccc(OC)cc1OC)c1c(O)n(C2CCCCC2)c(=O)[nH]c1=O	5%[1.84 µM]	10µM*	0%	4%	3%	u
CN1C[C@H](C(=O)N[C@]2(C)O[C@@]3(O)[C@H]4CCCN4C(=O)[C@H](Cc4ccccc4)N3C2=O)C[C@H]2c3cccc4[nH]cc(c34)C[C@@H]21	x	u	-1%	2%	-1%	13µM*
CCCCC/C=C\C/C=C\C/C=C\C/C=C\CCCC(=O)NCC(=O)O	-1%	32%	-1%	-6%	-1%	2.5µM*
Nc1cc(Cl)ccc1O	-1%	u	x	x	-11%	1.6µM*
CN1CCC[C@H]1c1cccnc1	-1%	-2%	x	x	0%	3%
CC(=O)N1C[C@@H]2C[C@H](C1)c1cccc(=O)n1C2	x	-26%	-5%[9.22 µM]	2%	-4%	x
COc1cc2c(cc1O)CCN[C@H]2C	x	u	-5%[9.22 µM]	5%	-1%	x
Oc1ccc(Cl)cc1Sc1cc(Cl)ccc1O	1%[9.22 µM]	5%[11.4 µM]	6%[9.22 µM]	-2%[9.17 µM]	-9%[11.4 µM]	4µM*
CC[C@]1(O)CC(O[C@@H]2CC(N(C)C)C(O)C(C)O2)c2c(cc3c(c2O)C(=O)c2c(O)ccc(O)c2C3=O)C1C(=O)OC (stereo not given in full)	x	x	x	x	x	-7%
CN1C[C@@H](CS(=O)(=O)N(C)C)C[C@H]2c3cccc4c3c(cn4C)C[C@@H]21	2%	10%	-1%	0%	-4%	3%
CCCN1CC[C@@H]2c3cc(O)ccc3CC[C@H]21	1%	-10%	0%	8%	-4%	4%
Nc1cc(Cl)ccc1Cl	1%	-1%	x	x	3%	-5%
N[C@H](Cn1oc(=O)[nH]c1=O)C(=O)O	5%	-9%	-4%	14%	-2%	x
CCN1C[C@@]2(COC(=O)c3ccccc3N3C(=O)C[C@H](C)C3=O)CC[C@H](OC)[C@@]34[C@@H]5CC6[C@@H](OC)C[C@@](O)([C@H]5[C@H]6OC)C(O)([C@@H]13)[C@@H](OC)[C@H]24	x	-4%	-5%[9.22 µM]	-3%	5%	x
[Cd+2].[Cl-].[Cl-]	-2%	5%	x	x	0.063µM*	13µM*
Cc1c([C@@H](C)[C@H]2NC[C@H](C)C[C@@H]2O)ccc2c1C[C@@H]1[C@H]2CC=C2C[C@@H](O)CC[C@@]21C	1%[9.22 µM]	-1%[11.4 µM]	3%[9.22 µM]	-2%[9.17 µM]	-5%[11.4 µM]	31%[11.4 µM]
CCOC(=O)C1CCN(/C=C2/C(=O)NC(=O)N(Cc3ccco3)C2=O)CC1	-2%	-10%	2%	0%	7.9µM*	25%
C=C(C)[C@H]1[C@H]2OC(=O)[C@@H]1[C@]1(O)C[C@H]3O[C@]34C(=O)O[C@H]2[C@]14C	x	32µM*	-2%[9.22 µM]	5%	-3%	x
[CH3][Hg][Cl]	-1%	-2%	x	x	4%	16µM*
CC(C)(C)NC[C@H](O)c1ccccc1Cl	1%	-5%	-1%	0%	-6%	8%
N#CC1=C(N)Oc2n[nH]c(-c3cccs3)c2C1c1ccsc1 (stereo not given)	-1%	13%	-3%	5%	-17%	4µM*
CC1(C)CN=C(NCc2ccccc2Cl)S1	6%	25µM*	6%	-2%	-6%	14%
CN1C[C@H](C(=O)N[C@]2(C)O[C@@]3(O)[C@@H]4CCCN4C(=O)[C@H](Cc4ccccc4)N3C2=O)C=C2c3cccc4[nH]cc(c34)C[C@H]21	5%	i	x	x	10%	2.5µM*
CC(C)[C@@]1(NC(=O)[C@@H]2C=C3c4cccc5[nH]cc(c45)C[C@@H]3N(C)C2)O[C@]2(O)[C@H]3CCCN3C(=O)[C@H](Cc3ccccc3)N2C1=O	10%	434%	0%	-5%	0%	x
Clc1ccc(N2C[C@H]3CC[C@@H](C2)N3)nn1	-2%	7%	-2%	3%	3%	11%
SMILES	HBB splicing	Tau filament bind	GFP derepression	UbGFP stabilizer	Pol III holo inh	ALOX15 inhib
COc1ccc2c(c1)CCC1[C@@H]2CCC2(C)[C@@H](NCCCCCCN3C(=O)C=CC3=O)CC[C@@H]12 (stereo not given in full)	x	u	0%	4%	-4%	13µM*
CCCCCC[C@H]1C(=O)O[C@@H](C)[C@H](NC(=O)c2cccc(NC=O)c2O)C(=O)O[C@@H](C)[C@@H]1OC(=O)CC(C)C	x	u	0%[9.22 µM]	3%	-1%	x
COc1ccc2[nH]cc(CCN)c2c1	2%	-11%	1%	5%	-4%	-7%
Cc1cc(O)c2c(c1)C(=O)c1cc(O)cc(O)c1C2=O	8%	2.5µM*	0%[9.22 µM]	8%	-17%	u
CC[N+](CC)(CCCNC1=CC(=O)C(NCCC[N+](CC)(CC)Cc2ccccc2)=CC1=O)Cc1ccccc1	x	32µM*	0%	-1%	-5%	-9%[25.6 µM]
COc1ccc2c(c1O)-c1cccc3c1[C@H](C2)N(C)CC3	4%	-10%	-1%	-8%	3%	-5%
O=C(O)/C=C\c1ccc[c]([Sb](=[O])([OH])[OH])c1	3%[9.22 µM]	5%[11.4 µM]	-1%[9.22 µM]	1%[9.17 µM]	0.2µM*	-26%[11.4 µM]
CN(C)Cc1c[nH]c2ccccc12	-1%[20.6 µM]	u	-2%[9.22 µM]	4%	-7%	3%[25.6 µM]
CCCCC/C=C\C/C=C\C/C=C\C/C=C\CCCC(=O)Nc1ccc(O)cc1	x	32µM*	0%	-5%	-9%	0.25µM*
O=C1C(Cl)=C(N2CCCCCC2)C(=O)N1c1ccccc1	-8%	-22%	0%	9%	-1%	5µM*
CN1CCC[C@@H]1c1cccnc1.O=C(O)c1ccccc1O.O=C([OH2+])c1ccccc1O.O=C([OH2+])c1ccccc1O.O=C([OH2+])c1ccccc1O.[Cu]	4%[9.22 µM]	-16%[11.4 µM]	4%[9.22 µM]	3%[9.17 µM]	-5%[11.4 µM]	2.5µM*
Nc1ccc(Cl)cc1N	1%	2.5µM*	x	x	-1%	u
CO[C@@H](C)[C@](O)(C(=O)OC1=CCN2CC[C@H](O)[C@H]12)C(C)C	x	u	-5%[9.22 µM]	0%	-2%	x
c1ccc2c(CCNC3=NCCC3)c[nH]c2c1	0%[57.5 µM]	-2%	6%	0%	u	13µM*
CN1C[C@H](C(=O)N[C@@]2(C)O[C@@]3(O)[C@H]4CCCN4C(=O)[C@@H](Cc4ccccc4)N3C2=O)C=C2c3cccc4[nH]cc(c34)C[C@@H]21	3%[9.22 µM]	189%[11.4 µM]	2%[9.22 µM]	-1%[9.17 µM]	-5%[11.4 µM]	-16%[11.4 µM]
COc1cc2c(cc1OC)[C@]13CC[N@+]4(C)CC5=CCO[C@H]6CC(=O)N2[C@@H]1[C@@H]6[C@@H]5C[C@]34O	0%[9.22 µM]	-4%[11.4 µM]	12%[9.22 µM]	0%[9.17 µM]	-11%[11.4 µM]	18%[11.4 µM]
CN(C)[C@@H]1C(=O)C(C(N)=O)=C(O)[C@]2(O)C(=O)C3=C(O)c4c(O)cccc4[C@@](C)(O)[C@@H]3C[C@@H]12	x	u	-5%[9.22 µM]	2%	-3%	x
